99 compounds from PubChem BioAssay AID504466 (National Center for Advancing Translational Sciences (NCATS), 2011) can be followed below.

Out of some 330,000 compounds screened, about 4,200 (1.3%) were called active. Inconclusive results (about 6%) are left out. Calls come from the whole dose curve; as a rule, active = well fitted activation curve with a large enough effect; inconclusive = small, poorly fitted or top-dose-only effect; inactive = no such curve, though single readings can be large or run the other way. What follows is part of a selection rich in actives, with near analogues and random picks from the rest. A call without a number means that no potency is given here.
Potency is the fitted concentration of half-maximal effect.

The nature of this assay: qHTS screen for small molecules that induce genotoxicity in human embryonic kidney (HEK293T) cells expressing luciferase-tagged ELG1. Note: nearly all actives have a fitted effect of over 60% in size. The settings on record: HEK293T ELG1-luciferase reporter, luminescence, 16 h; series mostly up to 46 µM. The method, boiled down:
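16 hr compound incubation (37 °C, 5% CO2) of HEK293T cells carrying luciferase-tagged ELG1; luciferase then measured by ONE-Glo luminescence after 30 min at RT.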
(In qHTS, concentration-response curves come from the screen itself.)
`Cc1ccc(NC(=O)c2ccc(Cl)nc2)cc1S(=O)(=O)N1CCOCC1`: the Potency result is “inactive”.

With `C[C@@H](CN1CCC[C@H]1CN1C(N)=NC[C@@H]1Cc1ccccc1)N1C[C@@H](Cc2ccccc2)N(CCCC2CCCC2)C1=N`, the Potency result was “inactive”.

For the compound `O=C(CNC(=O)c1ccc2ccccc2c1)Nc1ncccc1O`, the Potency result is “inactive”.

In the case of `CC(=O)c1c(C)[nH]c(C(=O)COC(=O)c2cccs2)c1C`, the Potency entry is “inactive”.

For `COc1ccc(-c2nnc3ccc(SCc4ccccc4)nn23)cc1`, the Potency result was “inactive”.

As for `Cc1cccc(N2O[C@H]3C=CC2CCCC3)n1`, the Potency result is “inactive”.

For `COc1ccc(-c2cc(C(=O)N3CCN(c4ccc(F)cc4)CC3)no2)cc1`, the Potency result is “inactive”.

On to `Cc1cc(/C=C2/NC(=O)NC2=O)c(C)n1-c1cccnc1`, for which the Potency result was “inactive”.

Regarding `COc1ccc(OC)c(-c2csc(NC(=O)COC(=O)C3CC3)n2)c1`, the Potency result is “inactive”.

With `O=C(CNC(=O)c1ccco1)NNC(=O)c1ccc(Br)cc1`, the Potency entry is “inactive”.

`COc1ccc(NS(=O)(=O)c2ccc3oc(SCC(N)=O)nc3c2)cc1`: the Potency result was “inactive”.

Turning to `Cc1ccc(C(=O)c2c(NC(=O)c3ccncc3)sc3c2CCCC3)cc1`, the Potency result was “inactive”.

For `CC(C)(C)OC(=O)C[C@@H]1C/C=C\C[C@H](CC(=O)N[C@@H](CO)Cc2ccccc2)C(=O)N[C@H](Cc2ccccc2)COC1=O`, the Potency entry was “inactive”.

As to `C[C@@H]1CN([C@@H](C)CO)C(=O)c2cccc(NS(=O)(=O)c3ccc(F)cc3)c2O[C@H]1CN(C)C(=O)NC1CCCCC1`, the Potency result is “inactive”.

In the case of `CCOc1ccccc1/C=N/Nc1nc2ccccc2o1`, the Potency result was “inactive”.

As for `COc1cccc(NC(=O)COc2cccnc2[N+](=O)[O-])c1`, the Potency result is “inactive”.

In the case of `COc1ccc2[nH]c3c(c2c1)CCN1C(=O)C(CC(=O)NCCc2ccccn2)C[C@H](C(=O)N2CCOCC2)[C@@]31C` (some centres undefined), the Potency entry was “inactive”.

In the case of `CSCCC1NC(=O)N(CC(=O)Nc2cccc(S(=O)(=O)N3CCCCCC3)c2)C1=O` (centres undefined), the Potency entry was “inactive”.

As for `Cc1ccc2cc(/C=N/NC(=O)[C@@H]3CCCN3)c(Cl)nc2c1`, the Potency entry was “inactive”.

Regarding `COc1ccc(S(=O)(=O)N(C)C[C@@H]2Oc3ccc(NS(=O)(=O)c4cn(C)cn4)cc3C(=O)N([C@@H](C)CO)C[C@@H]2C)cc1`, the Potency entry was “inactive”.

For `COC(=O)C1CCN(C(=O)COC(=O)c2cc(S(=O)(=O)N3CCOCC3)ccc2C)CC1`, the Potency result was “inactive”.

In the case of `O=C(CSc1nccn1-c1cccc(F)c1)NC1CCCC1`, the Potency entry was “inactive”.

Consider `CCN(CC)c1ccc(/C=N/NC(=O)c2cnccn2)c(O)c1`, for which the Potency was 18.3 µM (active).

For the compound `CN(Cc1cnccn1)C(=O)c1cc(COc2cccc(C(F)(F)F)c2)on1`, the Potency result is “inactive”.

Regarding `C=CC1=C(C(=O)O)N2C(=O)[C@@H](NC(=O)/C(=N\OCC(=O)O)c3csc(N)n3)[C@H]2SC1`, the Potency result was “inactive”.

In the case of `CC(=O)Nc1ccc(S(=O)(=O)Nc2cccc(NC(=O)C(C)(C)C)c2)cc1`, the Potency result was “inactive”.

Regarding `COc1ccc(NC(=O)N(C)C[C@H]2Oc3ccc(NC(=O)C4CC4)cc3C(=O)N([C@H](C)CO)C[C@@H]2C)cc1`, the Potency result is “inactive”.

Regarding `COc1ccc(C2(c3ccc(OC)cc3)NC(=O)N(CC(=O)Nc3cc(C)on3)C2=O)cc1`, the Potency entry is “inactive”.

In the case of `CCOC(=O)CSc1nnc(NC(=O)c2cccc(S(=O)(=O)N3CCCC3)c2)s1`, the Potency result was “inactive”.

In the case of `Cc1cccc(Nc2nc(-c3ccccc3)cs2)n1`, the Potency was 2.91 µM (active).

As to `O=C(CSc1ccsc1[N+](=O)[O-])N1CCCCC1`, the Potency result was “inactive”.

As to `COc1ccc2[nH]c3c(c2c1)CCN1C(=O)C(CC(=O)NCCCN(C)C)C[C@H](C(=O)N2CCOCC2)[C@@]31CCC1CCCC1` (some centres undefined), the Potency entry was “inactive”.

In the case of `COc1cccc(C(=O)NCCSc2ccc(Br)cc2)c1`, the Potency entry was “inactive”.

For `Cc1nn(-c2ccccc2)nc1C(=O)OCC(=O)N1CCCCC1C` (centres undefined), the Potency result was “inactive”.

For the compound `CCN(CC)CCCNC(=O)COc1ccc2oc3c(c2c1)CCCC3`, the Potency result was “inactive”.

Regarding `CN(C)S(=O)(=O)c1ccc2oc(SCC(=O)Nc3ccccc3F)nc2c1`, the Potency was 10.3 µM (active).

For `CCC(C)c1ccc(NC(=O)COC(=O)C2CCCC2)cc1` (centres undefined), the Potency result is “inactive”.

With `Cc1sc(NC(=O)c2ccc3ncsc3c2)c(C(N)=O)c1C`, the Potency is 2.31 µM (active).

On to `COCCCNC(=O)CC1C[C@H](C(=O)N2CCCCC2)[C@@]2(CCc3ccccc3)c3[nH]c4ccccc4c3CCN2C1=O` (some centres undefined), for which the Potency entry was “inactive”.

For `COc1ccc(S(=O)(=O)Nc2cccc3c2O[C@H](CN(C)S(=O)(=O)c2ccc(OC)cc2)[C@@H](C)CN([C@H](C)CO)C3=O)cc1`, the Potency result is “inactive”.

As for `C=CC[C@@H](CC(=O)N[C@H](CO)Cc1ccccc1)C(=O)N[C@@H](COC(=O)[C@@H](CC=C)Cc1ccc(F)cc1)Cc1c[nH]c2ccccc12`, the Potency entry is “inactive”.

On to `CC(C)(C)OC(=O)C[C@@H]1C/C=C\C[C@@H](CC(=O)N[C@H](CO)Cc2ccccc2)C(=O)NCCOC1=O`, for which the Potency entry is “inactive”.

Consider `Cc1ccc(-c2noc(-c3ccccc3C(=O)NCC3CCCO3)n2)cc1` (centres undefined), for which the Potency entry is “inactive”.

With `N=c1oc2ccccc2cc1C(=O)NCc1ccccc1`, the Potency result is “inactive”.

With `O=C(O)c1ccccc1-c1ccccc1C(=O)Nc1cccc2ccccc12`, the Potency entry is “inactive”.

Take `OC(c1nnc(-c2ccccc2)o1)c1cccs1` (centres undefined): the Potency entry was “inactive”.

`CN(Cc1ccc(F)cc1)C(=O)CN1C(=O)c2ccccc2S1(=O)=O`: the Potency entry was “inactive”.

As for `CCC1(CC)NC(=O)N(Cc2nc3ccccc3s2)C1=O`, the Potency result was “inactive”.

Regarding `O=C(Nc1ccn(Cc2ccccc2)n1)c1cccc(F)c1`, the Potency was 23.1 µM (active).

Regarding `C=CC[C@@H](Cc1ccc(F)cc1)C(=O)OC[C@H]1CCCN1C(=O)[C@H](CC=C)CC(=O)N(CCO)Cc1ccccc1`, the Potency entry was “inactive”.

Turning to `O=C(Nc1cccc(NC(=O)c2ccco2)c1)c1cnccn1`, the Potency entry was “inactive”.

Consider `O=C(COC(=O)COc1cccc(F)c1)NCC1CCCCC1`, for which the Potency entry is “inactive”.

Take `C[C@H](NS(=O)(=O)c1ccc(Cl)cc1)C(=O)OCC(=O)N1CCOCC1`: the Potency entry was “inactive”.

For the compound `COc1ccc(OCc2cc(C(=O)NCC3(C)COC3)no2)c(Cl)c1`, the Potency entry was “inactive”.

Take `COc1ccc(C(=O)Cc2cnn(-c3ccccc3)c2)c(O)c1`: the Potency is 18.4 µM (active).

On to `CC1(C)Cc2ccccc2/C(=C/C(=O)c2ccccc2)N1`, for which the Potency result was “inactive”.

Take `COc1ccc2nc3n(c(=O)c2c1)-c1cc(C)ccc1C(=O)NC3Cc1ccc(O)cc1` (centres undefined): the Potency result was “inactive”.

In the case of `O=C(Nc1nc2cc3c(cc2s1)OCCO3)c1cccc(S(=O)(=O)N2CCOCC2)c1`, the Potency entry is “inactive”.

In the case of `CCn1c(SCC(=O)NCC2CCCO2)nc2ccccc21` (centres undefined), the Potency result was “inactive”.

Regarding `C=CCNC(=O)c1cc(-c2ccccc2O)on1`, the Potency is 18.4 µM (active).

As for `O=C(COC(=O)c1ccc(F)cc1)Nc1ccc2c(c1)OCO2`, the Potency entry was “inactive”.

As for `COc1ccc(-c2nc3cc(C)ccn3c2NC2CCCCC2)cc1SC1CCCCC1`, the Potency entry was “inactive”.

`CC(=O)c1ccc2c(c1)OCCOCCOc1ccc(C(C)=O)cc1OCCOCCO2`: the Potency entry was “inactive”.

Turning to `CNc1nc(Nc2ccc(C)c(Cl)c2)nc(N)c1[N+](=O)[O-]`, the Potency is 10.3 µM (active).

Consider `CCS(=O)(=O)Nc1cccc(-c2cc(-c3ccccc3)c3cc(C)ccc3n2)c1`, for which the Potency entry is “inactive”.

In the case of `O=C(C[C@H]1C[C@H](C(=O)N2CCOCC2)[C@@]2(CCC3CCCC3)c3[nH]c4ccc(Cl)cc4c3CCN2C1=O)NCc1ccco1`, the Potency entry is “inactive”.

Take `Cc1ccc(-c2csc(-c3c[nH]c4ccccc34)n2)cc1`: the Potency is 23.1 µM (active).

For the compound `O=C(Cn1c(=S)nc2ccccn21)N1CCc2ccccc2C1`, the Potency was 20.6 µM (active).

For `Nc1ccc(-c2sc(N)nc2-c2ccccc2)cc1`, the Potency entry was “inactive”.

For the compound `Cc1ccc(-n2nc3cc(Cl)c(NC(=O)c4ccco4)cc3n2)cc1`, the Potency is 11.6 µM (active).

Regarding `O=C(c1cnccn1)N1CCN(S(=O)(=O)c2cccc(Cl)c2)CC1`, the Potency result is “inactive”.

As to `COc1cccc(/C=C/c2ccc3ccccc3n2)c1OC(C)=O`, the Potency is 0.206 µM (active).

As to `Cc1nc2cc(NCc3cccs3)ccc2n1C`, the Potency entry is “inactive”.

Turning to `O=C(NC1CCCCC1)c1ccc(-c2ccc(Cl)cc2)o1`, the Potency result is “inactive”.

For `CC[C@]12c3[nH]c4ccc(Cl)cc4c3CCN1C(=O)[C@@H](CC(=O)NCCN1CCOCC1)C[C@@H]2C(=O)N1CCN(C(=O)C2CC2)CC1`, the Potency result is “inactive”.

As to `Cc1cc(C)nc(Nc2ncn[nH]2)n1`, the Potency result was “inactive”.

In the case of `O=C(/C=C/NCc1ccc(F)cc1)c1ccccc1`, the Potency entry was “inactive”.

For the compound `O=C(COc1ccc(Br)cc1F)NCC1(N2CCCCC2)CCCCC1`, the Potency result is “inactive”.

For the compound `COc1ccccc1CNC(=O)c1ccc(Cl)c(S(=O)(=O)N2CCCC2)c1`, the Potency entry is “inactive”.

Turning to `Cc1ccc(C)c(C(C)NC(=O)C2CCCO2)c1` (centres undefined), the Potency entry is “inactive”.

With `C#CCOCCOCCOCCNc1nc(N2CCN(C(=O)[C@H](CO)n3cc([C@@H](N)C(C)C)nn3)CC2)nc(N2CCN(C(=O)[C@H](CCC(=O)O)n3cc([C@@H](N)[C@H](C)CC)nn3)CC2)n1`, the Potency result was “inactive”.

As for `CNC[C@H]1Oc2c(NC(=O)C3CCCCC3)cccc2C(=O)N([C@H](C)CO)C[C@@H]1C`, the Potency entry is “inactive”.

`CC(C)n1cnc2c(NCc3ccccc3)cc(N[C@@H](CO)Cc3ccccc3)cc21`: the Potency entry is “inactive”.

As to `O=C(CSCc1cccs1)N1CCCC1`, the Potency is 16.4 µM (active).

`COc1ccc(NC(=O)CNc2cc(S(=O)(=O)N3CCOCC3)ccc2N2CCOCC2)c(OC)c1`: the Potency entry is “inactive”.

On to `COc1ccc(-n2cnc3cc(NCc4ccco4)ccc32)cc1`, for which the Potency is 20.6 µM (active).

Regarding `CN(CC(=O)Nc1ccc(C(N)=O)cc1)S(=O)(=O)c1ccc2c(c1)OCCO2`, the Potency result was “inactive”.

As for `CC[C@]12c3[nH]c4ccc(OC)cc4c3CCN1C(=O)C(CC(=O)NCCN1CCOCC1)C[C@@H]2C(=O)N1CCN(C(=O)C2CC2)CC1` (some centres undefined), the Potency result was “inactive”.

For the compound `O=C(Cc1ccccc1)NNC(=O)C1CCN(c2ncccn2)CC1`, the Potency entry is “inactive”.

On to `CS(=O)(=O)N1CCc2nc(-c3ccccc3)sc2C1`, for which the Potency was 9.2 µM (active).

Consider `CC(C)(C)OC(=O)C[C@@H]1C/C=C\C[C@@H](CC(=O)N(CCO)Cc2ccccc2)C(=O)N[C@H](Cc2ccccc2)COC1=O`, for which the Potency result is “inactive”.

Regarding `CCC(=O)c1ccc(OCC(=O)OCC(=O)N2CCc3ccccc3C2)cc1`, the Potency result is “inactive”.

`CC[C@]1(C(=O)OC)[C@H]2C(=O)N(C)C(=O)[C@H]2[C@H]2CN(C)C(=NCc3ccccc3)N21`: the Potency result is “inactive”.

For `CC1CCN(c2oc(-c3ccccc3F)nc2C#N)CC1`, the Potency was 16.4 µM (active).

Turning to `COc1cc(SC)ccc1C(=O)N(Cc1ccccc1)c1ccccc1`, the Potency entry was “inactive”.

For `COc1ccc(C(=O)NCCSc2ccccc2C)cc1`, the Potency is 4.61 µM (active).

For the compound `CCc1ccc2oc(-c3ccc(N)cc3)nc2c1`, the Potency is 0.206 µM (active).

`Cc1ccc(NC(=O)c2cc(-c3ccccc3O)n[nH]2)cc1C`: the Potency entry is “inactive”.

Take `Nn1c(SCC(=O)Nc2ccc3c(c2)CCC3)nnc1C1CC1`: the Potency result is “inactive”.
